In PubChem BioAssay (NCATS):
Several values for one entry are separate records, joined by “and”; a condition that tells them apart may be missing. Equal values may be shown once. Records with an inconclusive call do not appear. Activity calls are given as the source filed them. Calls come from the whole dose curve; as a rule, active = well fitted curve in the direction sought with a large enough effect; inconclusive = small, poorly fitted or top-dose-only effect, or another doubt; inactive = no such curve, though single readings can be large; an effect the other way counts as inactive or inconclusive.

Columns and labels:
[1] = target: Cellular tumor antigen p53 (Homo sapiens) (UniProt P04637); assay: Primary qHTS for small molecule compounds that upregulate eGFP-tagged delta133p53alpha (in N-terminal) cells. (AID 2060322); conditions: NCI-H358 eGFP-delta133p53alpha fluorescence, 24 h; activation: stronger effect = higher value; note: nearly all actives have a fitted effect of over 75% in size; note: potency is the fitted concentration of half-maximal effect;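 for activation: cells pre-induced with doxycycline then dosed without doxycycline; series mostly up to about 56 µM; 0% = DMSO vehicle and 100% = reference activator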
Procedure, shortened: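 NCI-H358 cells pre-induced 24 h with 10 ng/ml doxycycline for eGFP-delta133p53alpha, plated dox-free and exposed 24 h at 37C to titrated compounds. Fixed, Hoechst-stained; gated GFP peak intensity by laser scanning cytometry, normalized to DMSO (0%) and 57.5 uM 5-azacytidine (100%).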

[2] = target: Aldehyde dehydrogenase, mitochondrial (Homo sapiens) (UniProt P05091); assay: qHTS for Inhibitors of the Aldehyde Dehydrogenase Family (ALDH2) Primary screen (AID 2061308);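 note: plate controls were vehicle for no effect and reference inhibitor for full effect; nearly all actives have a fitted effect of over 55% in size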
[3] = target: Retinaldehyde dehydrogenase 3 (Homo sapiens) (UniProt P47895); assay: qHTS for Inhibitors of the Aldehyde Dehydrogenase Family (ALDH1A3) Primary screen (AID 2061315);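 note: plate controls were DMSO vehicle for no effect and reference inhibitor for full effect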
[4] = BET inhibitor-based combinations targeting novel dependencies in MECOM-rearranged (r) AML: AML-191 cell line (AID 2202236; note: nearly all actives have a fitted effect of over 35% in size; note: potency is the fitted concentration of half-maximal effect)
Procedure, shortened: (§1)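 Cells were plated at 500 per well and exposed to an 11-point dose series of each drug for 48 hr. Viability was measured by CellTiter-Glo luminescence, normalized to DMSO and empty-well controls, and summarized as AUC and per-cell-line Z-AUC.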

[5] = BET inhibitor-based combinations targeting novel dependencies in MECOM-rearranged (r) AML: AML-194 cell line (AID 2202237; note: nearly all actives have a fitted effect of over 40% in size; note: potency is the fitted concentration of half-maximal effect)
Procedure, shortened: as §1

[6] = target: Retinaldehyde dehydrogenase 3 (Homo sapiens) (UniProt P47895); assay: qHTS for Inhibitors of the Aldehyde Dehydrogenase Family (ALDH1A3) Confirmatory screens (AID 2061311); note: nearly all actives have a fitted effect of over 60% in size; note: potency is the fitted concentration of half-maximal effect
[7] = target: Retinal dehydrogenase 2 (Homo sapiens) (UniProt O94788); assay: qHTS for Inhibitors of the Aldehyde Dehydrogenase Family (ALDH1A2) Confirmation screens (AID 2061314); note: potency is the fitted concentration of half-maximal effect; nearly all actives have a fitted effect of over 65% in size
[8] = BET inhibitor-based combinations targeting novel dependencies in MECOM-rearranged (r) AML: OCI-AML3 cell line (AID 2202232); conditions: Potency: OCI-AML3 viability; note: potency is the fitted concentration of half-maximal effect; nearly all actives have a fitted effect of over 35% in size
Procedure, shortened: as §1

[9] = BET inhibitor-based combinations targeting novel dependencies in MECOM-rearranged (r) AML: MV-4-11 cell line (AID 2202233); note: potency is the fitted concentration of half-maximal effect; nearly all actives have a fitted effect of over 45% in size
Procedure, shortened: (§2)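 Activity is given as area under the curve and as Z-AUC, mean-centred within each cell line. It comes from 11-point dose curves normalized to DMSO and empty wells. CellTiter-Glo luminescence was read after 48 hr drug exposure of 500 cells/well.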

[10] = BET inhibitor-based combinations targeting novel dependencies in MECOM-rearranged (r) AML: HNT-34 cell line (AID 2202234); note: potency is the fitted concentration of half-maximal effect; nearly all actives have a fitted effect of over 35% in size
Procedure, shortened: as §2

[11] = BET inhibitor-based combinations targeting novel dependencies in MECOM-rearranged (r) AML: UCSD-AML1 cell line (AID 2202235); note: potency is the fitted concentration of half-maximal effect; nearly all actives have a fitted effect of over 40% in size
Procedure, shortened: as §2

[12] = BET inhibitor-based combinations targeting novel dependencies in MECOM-rearranged (r) AML: SET-2 cell line (AID 2202231); conditions: SET-2 AML cells viability, CellTiter-Glo luminescence, 48 h; viability: stronger effect = lower value, concentration not given here; note: potency is the fitted concentration of half-maximal effect; nearly all actives have a fitted effect of over 35% in size
Procedure, shortened: as §1

[13] = target: Retinaldehyde dehydrogenase 3 (Homo sapiens) (UniProt P47895); assay: qHTS for Inhibitors of the Aldehyde Dehydrogenase Family (ALDH1A3) Validation screen (AID 2061312); note: % is set by controls: 0 for no effect and ±100 for the full control effect; nearly all actives have a fitted effect of over 45% in size

Cellular tumor antigen p53 (Homo sapiens), sequence (P04637 whole entry, looked up): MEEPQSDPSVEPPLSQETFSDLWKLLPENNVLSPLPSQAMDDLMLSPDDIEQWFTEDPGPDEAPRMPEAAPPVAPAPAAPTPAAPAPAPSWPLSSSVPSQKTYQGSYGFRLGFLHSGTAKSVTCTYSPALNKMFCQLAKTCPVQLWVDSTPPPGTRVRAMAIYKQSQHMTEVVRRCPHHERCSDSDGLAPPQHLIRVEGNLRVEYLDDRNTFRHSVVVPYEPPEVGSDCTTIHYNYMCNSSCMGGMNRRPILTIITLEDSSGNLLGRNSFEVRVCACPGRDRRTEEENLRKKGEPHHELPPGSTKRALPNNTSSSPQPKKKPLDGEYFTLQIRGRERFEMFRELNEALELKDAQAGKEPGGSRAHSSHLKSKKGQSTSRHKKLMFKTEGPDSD

COc1c(Cl)cc2c([nH]c3cnccc32)c1NC(=O)c1cccnc1C
active: Potency [4] 20.9 µM | Potency [5] 23.5 µM
inactive: activation [1] 16.3% | Potency [2] | Potency [3]

COc1cc(O)c2c(c1)/C=C/C[C@H](O)[C@H](O)C(=O)/C=C\C[C@H](C)OC2=O
active: Potency [1] 10.7 µM | Potency [6] 5.04 µM | Potency [7] 5.04 µM

COc1nc(-c2ccc3c(c2)OCO3)n(-c2ccc(NC(=O)CSc3ccccc3)cc2)n1
inactive: activation [1] 2.57% and -11.7% | Potency [2] | Potency [3] | Potency [4] | Potency [5]

NC1(c2ccc(-c3nc4ccn5c(=O)[nH]nc5c4cc3-c3ccccc3)cc2)CCC1
inactive: activation [1] 26.3% and 14.1% and 3.82% | Potency [2]
active: Potency [8] 16.6 µM | Potency [9] 13.2 µM | Potency [10] 7.42 µM | Potency [11] 14.8 µM | Potency [4] 18.6 µM | Potency [5] 18.6 µM

CC1(C)C=CN2C(=O)C3=CCCN3C(=O)[C@@H]2C[C@@]12Nc1ccccc1C2=O
inactive: activation [1] -19.8%
active: Potency [6] 7.83 µM

C=C1CCC2C(C)(COC(C)=O)CCCC2(C)C1CCC(C)CC(=O)O (stereo unspecified)
inactive: activation [1] -12.2% | Potency [6] | Potency [3]

c1nc2nc(Nc3ccc(N4CCOCC4)cc3)nc(NC3CCCCC3)c2[nH]1
inactive: activation [1] -34% | Potency [2]
active: Potency [12] 4.17 µM | Potency [8] 3.32 µM | Potency [9] 0.372 µM | Potency [10] 1.48 µM | Potency [5] 2.63 µM

CC(C(=O)O)c1ccc2c(c1)[nH]c1ccc(Cl)cc12 (stereo unspecified)
inactive: activation [1] 8.47% and -3.82% | Potency [13] | Potency [3]
active: Potency [6] 15.9 µM | Potency [7] 6.34 µM

OCc1ccc(-c2ccc(-c3ccc(CO)s3)o2)s1
inactive: activation [1] 23.8% and 25% | Potency [2]
active: Potency [8] 18.6 µM | Potency [9] 13.2 µM | Potency [4] 26.3 µM | Potency [5] 26.3 µM

COc1cc(N2CCN(C(C)=O)CC2)ccc1Nc1ncc(Cl)c(Nc2ccc(N3CCN(C(C)=O)CC3)cc2OC)n1
active: Potency [9] 0.934 µM | Potency [10] 6.61 µM | Potency [11] 4.17 µM
inactive: activation [1] -5.36% | Potency [2]

Cc1ccc([N+](=O)[O-])cc1S(=O)(=O)N(C)/N=C/c1cnc2ccc(Br)cn12
inactive: Potency [2]
active: Potency [1] 0.213 µM | Potency [12] 0.166 µM | Potency [8] 0.235 µM | Potency [9] 0.0417 µM | Potency [10] 0.166 µM | Potency [11] 0.166 µM | Potency [4] 0.166 µM

Cc1ccc(S(=O)(=O)Nc2cc(Cl)ccc2C(=O)Nc2nc(-c3ccccc3)cs2)cc1
active: Potency [5] 7.42 µM
inactive: activation [1] 7.51% | Potency [2] | Potency [3]

O=C(/C=C/c1cccc(S(=O)(=O)Nc2ccccc2)c1)NO
inactive: Potency [2]
active: Potency [1] 5.44 µM | Potency [12] 0.263 µM | Potency [8] 0.742 µM | Potency [9] 0.296 µM | Potency [10] 0.934 µM | Potency [11] 0.742 µM | Potency [4] 0.934 µM | Potency [5] 1.05 µM

C=CC(=O)Nc1cccc(Oc2nc(Nc3ccc(N4CCN(C)CC4)cc3OC)ncc2Cl)c1
active: Potency [1] 19.3 µM and 30.1 µM | Potency [12] 20.9 µM | Potency [8] 10.5 µM | Potency [9] 4.68 µM | Potency [10] 9.34 µM | Potency [4] 14.8 µM | Potency [5] 16.6 µM
inactive: Potency [2]

N#C/C(=C\c1ccc(O)c(O)c1)C(=O)Nc1ccccc1
active: Potency [6] 2.25 µM
inactive: activation [1] -12.1%

N#CC[C@H](C1CCCC1)n1cc(-c2ncnc3[nH]ccc23)cn1
active: Potency [4] 5.9 µM
inactive: activation [1] 7.18% and -12.3% | Potency [2] | Potency [3]

NC(=O)c1noc([C@H](CCCC2CCCCC2)CC(=O)NO)n1
active: Potency [12] 5.9 µM | Potency [8] 14.8 µM | Potency [9] 18.6 µM | Potency [11] 5.25 µM | Potency [4] 3.72 µM | Potency [5] 6.61 µM
inactive: activation [1] -7.14% | Potency [2]

CNC(=O)c1c(F)cccc1Nc1nc(Nc2cc3c(cc2OC)CCN3C(=O)CN(C)C)nc2[nH]ccc12
active: Potency [12] 8.33 µM | Potency [8] 9.34 µM | Potency [9] 7.42 µM | Potency [10] 6.61 µM | Potency [11] 8.33 µM | Potency [4] 8.33 µM | Potency [5] 7.42 µM
inactive: activation [1] 42.7% | Potency [2]

FC(F)c1nc2ccccc2n1-c1nc(N2CCOCC2)nc(N2CCOCC2)n1
inactive: activation [1] 43.2% and 24.1% | Potency [2]
active: Potency [12] 3.72 µM | Potency [8] 0.235 µM | Potency [9] 0.209 µM
